High-throughput results deposited in PubChem BioAssay by National Center for Advancing Translational Sciences (NCATS).
ClpP mod = qHTS Assay for Activators of ClpP; purified B. subtilis ClpP, FRET peptide cleavage, 20 min; Potency, µM (top dose mostly 57.5 µM); 340,000 tested, 1.9% active; AID 651965, 2013; active = well fitted falling curve with a large enough effect; inconclusive = small, poorly fitted or top-dose-only effect; inactive = no such curve, though single readings can be large or run the other way; note: the source files actives as falling curves though it sought activators and does not explain the sign; nearly all actives have a fitted effect of over 65% in size
Target sequence (P80244 whole entry, looked up): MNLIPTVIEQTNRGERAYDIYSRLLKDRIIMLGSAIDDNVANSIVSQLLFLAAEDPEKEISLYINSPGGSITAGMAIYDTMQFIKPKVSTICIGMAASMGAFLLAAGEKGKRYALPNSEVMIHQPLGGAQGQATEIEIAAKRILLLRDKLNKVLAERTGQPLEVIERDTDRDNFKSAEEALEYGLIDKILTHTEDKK
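Buffer: 100 mM Tris/HCl pH8, 100 mM KCl, 0.05% low protease BSA, 2.5% glycerol, 0.01% Tween-20. ClpP 10 microg/mL final; 20 min RT; delta FRET normalized to ADEP and DMSO controls.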
TDP1 cell CPT = DT40-hTDP1 cell growth loss with CPT | AID 686979 | Potency, µM (doses to about 46.2 µM), most hits filed as inhibitors | 420,000 tested, 12% active | chicken DT40 Tdp1-/-;hTDP1 cells + 20 nM CPT, ATP luminescence, 48 h; note: nearly all actives have a fitted effect of over 55% in size
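Cell growth measured by CellTiter-Glo luminescence after a minimum 48 h, 37 C compound exposure with 20 nM CPT in Tdp1-knockout DT40 cells stably expressing hTDP1, seeded 400/well; qHTS titration format.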
DT40 TDP1 no CPT = qHTS for Inhibitors of human tyrosyl-DNA phosphodiesterase 1 (TDP1): qHTS in cells in absence of CPT; 420,000 tested, 15% active; Potency, µM (doses to about 46.2 µM), most hits filed as inhibitors; AID 686978, 2013; DT40 Tdp1-/- hTDP1 cells, no CPT, ATP luminescence, 48 h; note: nearly all actives have a fitted effect of over 55% in size
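Growth kinetics read by CellTiter-Glo luminescence after ≥48 hr at 37 °C. Cells: DT40 Tdp1-/- stably carrying human TDP1, 400 per well, compound exposure in the absence of CPT (DMSO vehicle).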
D3 ag = activates the human D3 dopamine receptor; P35462; D3R DiscoveRx beta-arrestin cells, luminescence, 90 min; max activation, %; 410,000 tested, 0.58% active; AID 652048; in the data active = max activation above about 30%
Target sequence (P35462 whole entry, looked up): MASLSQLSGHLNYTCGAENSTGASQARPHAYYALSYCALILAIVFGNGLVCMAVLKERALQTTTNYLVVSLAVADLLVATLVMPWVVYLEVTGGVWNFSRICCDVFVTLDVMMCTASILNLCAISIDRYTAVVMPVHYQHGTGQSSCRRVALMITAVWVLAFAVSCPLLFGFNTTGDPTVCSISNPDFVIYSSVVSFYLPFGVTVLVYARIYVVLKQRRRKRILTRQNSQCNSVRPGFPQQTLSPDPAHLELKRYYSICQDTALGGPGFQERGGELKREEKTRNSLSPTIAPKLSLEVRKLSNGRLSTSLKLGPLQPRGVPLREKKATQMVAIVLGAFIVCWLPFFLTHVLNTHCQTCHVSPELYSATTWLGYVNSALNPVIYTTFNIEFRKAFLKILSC
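Agonist mode: compounds and dopamine controls were applied to plated cells for 90 min at 37 degrees C after an overnight attachment at 1500 cells/well. Luminescent read-out followed 30 - 60 minutes at room temperature with DiscoveRx detection reagent.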
IL1B secr inh = inflammasome signaling inhibition, IL-1 beta readout; THP-1 LPS/ATP IL-1B secretion, AlphaLISA, 16 h; hits give low values; activity change, % at 57.5 µM; 360,000 tested, 4.7% active; AID 743279; in the data active = activity change below about -50%; inconclusive = mostly about -30% to -49%
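Secreted IL-1B measured by AlphaLISA bead assay after 16 h compound exposure of THP-1 cells; compounds (final up to 57.5 uM) added 1 h before LPS (250 ng/mL) and ATP (1.25 mM) stimulation; lower signal means less secretion.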
DRD3 antagonist = blocks the human D3 dopamine receptor. P35462. D3R cells, DiscoveRx beta-arrestin luminescence, antagonist mode; hits give low values. max response, negative = inhibition, %. 360,000 tested, 2.5% active. AID 652054; in the data active = max response below about -50%; inconclusive = no clear call, values can overlap the other calls
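Cells plated overnight at 1500 cells/well, then exposed to library compounds with dopamine controls for 90 minutes at 37 degrees C. DiscoveRx reagent added for 30–60 minutes at room temperature; luminescence read, quantitative HTS format.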
Each line names hits and unclear results; the compound was inactive in the other large screens; ! = not active in a repeat. An excerpt weighted towards active compounds, which were near 21% of everything screened. Unless noted, calls come from the whole dose curve; as a rule, active = well fitted inhibition curve with a large enough effect; inconclusive = small, poorly fitted or top-dose-only effect; inactive = flat fitted curve, though single readings scatter.

CCCNC(=O)c1ccc2snnc2c1	none
Cc1cc(C)c2cc(C#N)c(N3CCCN(S(=O)(=O)c4ccccc4)CC3)nc2c1	DT40 TDP1 no CPT inconclusive
COc1ccc(CCNC(=O)CCn2c(=O)c3ccccc3n(Cc3ccccc3)c2=O)cc1OC	TDP1 cell CPT inconclusive, DT40 TDP1 no CPT 18µM (no result: IL1B secr inh, DRD3 antagonist)
O=C(Cn1c(=O)n(CCc2c[nH]c3ccccc23)c(=O)c2cccnc21)Nc1ccccc1F	TDP1 cell CPT 15µM, DT40 TDP1 no CPT 23µM
O=C(NCCCN1CCCC1=O)c1cc(-c2ccc(F)cc2)nc2ccccc12	ClpP mod 8.9µM, TDP1 cell CPT inconclusive, DT40 TDP1 no CPT 26µM
CC(=O)c1ccc(N2C(=O)C3C(C2=O)C(C(=O)c2ccc(Cl)cc2)N2CCCC32)cc1 (stereo not given)	TDP1 cell CPT 8.2µM, DT40 TDP1 no CPT 10µM, IL1B secr inh -109
Cc1ccc(C(NC(=O)c2ccccc2)C(Cl)(Cl)Cl)cc1 (stereo not given)	TDP1 cell CPT 14.6µM, DT40 TDP1 no CPT 20.6µM
Clc1ccc(-c2noc(CN(Cc3ccccn3)CC3CCCO3)n2)cc1 (stereo not given)	TDP1 cell CPT inconclusive, DT40 TDP1 no CPT 16µM (no result: ClpP mod)
Cc1ccc2ccc(C(Nc3ccccn3)c3ccccc3)c(O)c2n1 (stereo not given)	TDP1 cell CPT 23.1µM, DT40 TDP1 no CPT 18.4µM, DRD3 antagonist -59.4
CCN(CC(=O)Nc1cc(Cl)ccc1C)C(=O)c1ccc2c(=O)n3c(nc2c1)CCC3	none
CC(=O)c1c(C)[nH]c(C(=O)N2CCN(C(=O)c3ccco3)CC2)c1C	none
COc1cc2cc(C(c3nnnn3C(C)(C)C)N3CCc4ccccc4C3)c(=O)[nH]c2cc1OC (stereo not given)	ClpP mod inconclusive, TDP1 cell CPT 18µM, DT40 TDP1 no CPT inconclusive
CCOC(=O)c1c(-c2ccccc2)csc1NC(=O)c1nc(SCC)ncc1Cl	DT40 TDP1 no CPT inconclusive (no result: IL1B secr inh, DRD3 antagonist)
Nc1nc(-c2cc3ccccc3o2)cs1	IL1B secr inh -75 (no result: ClpP mod)
CC(=O)c1ccc(-c2ccc(C(=O)N(C)c3c(N)n(Cc4ccccc4)c(=O)[nH]c3=O)o2)cc1	none
COc1cnc(-c2ccccn2)nc1Sc1ccccc1	TDP1 cell CPT 1.5µM, DT40 TDP1 no CPT 1µM (no result: ClpP mod)
COc1cc(C(=O)N2CCN(C(=O)c3cc(-c4ccc(Br)cc4)n[nH]3)CC2)cc(OC)c1OC	TDP1 cell CPT 20.6µM, DT40 TDP1 no CPT 25.9µM
CC1CC(N(C(=O)c2ccco2)c2ccccc2)c2ccccc2N1 (stereo not given)	TDP1 cell CPT inconclusive, DT40 TDP1 no CPT 15µM, DRD3 antagonist -58
CO[C@@H]1[C@@H](O[C@@H]2O[C@H](C)[C@@H](O[C@H]3C[C@@](C)(O)[C@@H](OC(=O)CC(C)C)[C@H](C)O3)[C@H](N(C)C)[C@H]2O)[C@@H](CC=O)C[C@@H](C)[C@@H](O)/C=C/C=C/C[C@@H](C)OC(=O)C[C@H]1O	TDP1 cell CPT 6.7µM, DT40 TDP1 no CPT 6µM (no result: ClpP mod, IL1B secr inh, DRD3 antagonist)
COc1ccc2cc(C(N)=O)c(=Nc3ccccc3)oc2c1	TDP1 cell CPT inconclusive, DT40 TDP1 no CPT 14.6µM (no result: ClpP mod)
COc1ccc(N(C(=O)COc2ccc(Br)cc2)S(=O)(=O)c2ccc(C)cc2)cc1	TDP1 cell CPT inconclusive, DT40 TDP1 no CPT 20.6µM (no result: IL1B secr inh, DRD3 antagonist)
O=C(CSc1nc(=O)n(CCN2CCOCC2)c2c1CCC2)Nc1ccccc1	none (no result: IL1B secr inh, DRD3 antagonist)
C=C1CCC(C)C(C)(CCC2=CCOC2=O)C/C=C\C=C/1C(=O)O (stereo not given)	none
Oc1ccc(NCc2ccccc2OCc2ccccc2F)cc1	TDP1 cell CPT 18µM, DT40 TDP1 no CPT 16µM
Cc1ccc(-c2[nH]c(-c3ccccc3)nc2SCC(=O)NCC2CCCO2)cc1 (stereo not given)	ClpP mod 28µM!, TDP1 cell CPT 15µM, DT40 TDP1 no CPT 23µM
CCC1CCCCN1CCCNC(=O)c1ccc2nc(N3CCC(C)CC3)sc2c1 (stereo not given)	TDP1 cell CPT inconclusive, DT40 TDP1 no CPT inconclusive, IL1B secr inh inconclusive
Cc1ccc(C(=O)NC(=S)NNC(=O)c2cccc([N+](=O)[O-])c2)cc1	TDP1 cell CPT inconclusive, DT40 TDP1 no CPT inconclusive
CCc1ccc(NC(=O)C(C)n2nnc3sc(-c4ccccc4)cc3c2=O)cc1 (stereo not given)	TDP1 cell CPT inconclusive, DT40 TDP1 no CPT inconclusive (no result: IL1B secr inh, DRD3 antagonist)
O=C(CCCCCn1c(=O)c2sccc2n(Cc2ccc(Cl)cc2)c1=O)NCc1ccc2c(c1)OCO2	ClpP mod inconclusive, TDP1 cell CPT inconclusive, DT40 TDP1 no CPT inconclusive (no result: IL1B secr inh, DRD3 antagonist)
Cn1c(CCN2CCCC2)nc2cc(NS(=O)(=O)c3ccc(Cl)cc3)ccc21	TDP1 cell CPT inconclusive, DT40 TDP1 no CPT inconclusive, IL1B secr inh -85.8, DRD3 antagonist inconclusive
COc1ccc(CCNC(=O)[C@@H](NC(=O)c2ccccc2F)C(C)C)cc1OC	ClpP mod inconclusive
CCOC(=O)Cc1csc(NS(=O)(=O)c2ccc(C(F)(F)F)cc2)n1	none
CCCCOC(=O)c1ccc(NC(=O)c2cc(-c3cccs3)on2)cc1	DT40 TDP1 no CPT inconclusive (no result: IL1B secr inh, DRD3 antagonist)
COc1ccc(NC(=O)CN2C(=O)NC(C)(Cc3ccc(OC)c(OC)c3)C2=O)cc1 (stereo not given)	none
Cc1ccc(C(=O)NC(C)c2nnc(SCC(=O)NC3CCCC3)n2C)cc1 (stereo not given)	none
O=C1C(=Cc2cccc(Cl)c2)Cc2ccccc21	TDP1 cell CPT inconclusive, DT40 TDP1 no CPT inconclusive
Cc1ccccc1CN1C(=O)c2ccccc2Sc2ccc(C(=O)N3CCCC3)cc21	TDP1 cell CPT 21µM, DT40 TDP1 no CPT 16µM (no result: IL1B secr inh, DRD3 antagonist)
